# uPA generation = inhibitors of cell surface uPA generation; cell surface uPA generation assay, qHTS; Potency, µM (series often up to 38.3 µM), for the others: top-dose activity change, negative = inhibition, hits mostly inhibitors; 0.31% of 330,000 active; AID 540303; active = well fitted inhibition curve with a large enough effect; inconclusive = small, poorly fitted or top-dose-only effect; inactive = no such curve, though single readings can be large or run the other way; tested in mouse RAW 264.7 cells; note: potency is the fitted concentration of half-maximal effect; % is set by controls: 0 for no effect and ±100 for the full control effect; nearly all actives have a fitted effect of over 55% in size
# HEK293 tox = cytotoxicity in counter-screen for GLP-1R inverse agonists. Potency, µM (highest dose often 38.3 µM), for inactives: top-dose activity change, negative = inhibition, usual class: inhibitors. 0.13% of 410,000 active. HEK293 cAMP-luciferase reporter cells, luminescence, 24 h;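 note: loss of luciferase light is scored as toxicity; potency is the fitted concentration of half-maximal effect; % is set by controls: 0 for no effect and ±100 for the full control effect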
#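 MLSMR compounds, 24 hr on cells at 37 deg C/5% CO2; luminescence after luciferase reagent (12 min RT). Inhibition counted as the undesired cytotoxic outcome.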
# MmCpn inh = blocks the Methanococcus maripaludis chaperonin Mm-Cpn. Potency, µM (titrated, usually from 76.9 µM), without a hit: at the top dose activity, negative = inhibition, actives largely listed as inhibitors. AID 504842. 0.031% of 330,000 active. purified Mm-Cpn ATPase, ADP Transcreener TR-FRET; note: potency is the fitted concentration of half-maximal effect; % is set by controls: 0 for no effect and ±100 for the full control effect; nearly all actives have a fitted effect of over 80% in size
#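 Inhibition of chaperonin ATP hydrolysis is measured as reduced ADP production, detected by competitive TR-FRET in which signal falls with ADP. Final enzyme 25 nM and ATP 10 uM, reacted 30 min at 37°C.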
# GLP1R ag = activates the human GLP-1 receptor | P43220 | HEK293 GLP-1R CRE-luciferase, luminescence, 4-6 h; cells express a hypersensitive GLP-1R form | Potency, µM (top dose mostly 45.6 µM), without a hit: at the top dose activation, hits mostly activators | 0.007% of 380,000 active | AID 624172; note: potency is the fitted concentration of half-maximal effect; % of control where 0% means no effect
# Target sequence (P43220 whole entry, looked up): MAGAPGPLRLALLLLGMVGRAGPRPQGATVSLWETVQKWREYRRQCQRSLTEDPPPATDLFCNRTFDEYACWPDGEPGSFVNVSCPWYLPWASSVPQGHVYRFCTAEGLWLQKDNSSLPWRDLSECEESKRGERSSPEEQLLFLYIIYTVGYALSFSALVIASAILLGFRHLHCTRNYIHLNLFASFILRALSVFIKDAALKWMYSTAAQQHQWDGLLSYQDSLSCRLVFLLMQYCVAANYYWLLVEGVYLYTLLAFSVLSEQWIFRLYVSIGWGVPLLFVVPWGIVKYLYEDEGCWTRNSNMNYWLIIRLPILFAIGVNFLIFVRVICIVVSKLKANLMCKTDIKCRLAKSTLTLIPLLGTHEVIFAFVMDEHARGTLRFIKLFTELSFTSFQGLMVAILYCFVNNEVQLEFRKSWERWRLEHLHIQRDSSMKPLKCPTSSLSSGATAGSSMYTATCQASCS
# CCT modulator = modulators of cytosolic chaperonin (CCT/TRiC) activity; purified chaperonin ATPase assay, HTRF ADP detection, 30 min; activity change, % (no concentration beside the values), hits read low; AID 651819; 0.3% of 360,000 active; in the data active = activity change below about -30%; note: % is set by controls: 0 for no effect and ±100 for the full control effect
#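 First, chaperonin was dispensed at 40 nM or 20 nM final depending on batch activity. Next, compounds were pinned at 76 uM and ATP added at 10 uM. After 30 min at 37 °C, ADP detection reagents ran 30 min at ambient temperature.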
# GLP-1R inv ag = acts as inverse agonist at human GLP-1 receptor; P43220; HEK293 GLP-1R CRE-luciferase, luminescence, 24 h; GLP-1R form is constitutively active; Potency, µM (series often up to 38.3 µM), without a hit: at the highest dose activity change, negative = inhibition, hits mostly inhibitors; 1.6% of 410,000 active; AID 624417; note: potency is the fitted concentration of half-maximal effect; % is set by controls: 0 for no effect and ±100 for the full control effect; nearly all actives have a fitted effect of over 55% in size
#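 Luminescence readout: a drop in cAMP-driven luciferase signal flags inverse agonism at a constitutively active GLP-1R stably expressed in HEK293. Compound exposure lasted 24 hr at 37 deg C, 5% CO2.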
# Numbers without * were called inactive; ? = inconclusive; · = not tested or not shown; [ ] = dose if it differs, or a comment. An excerpt weighted towards active compounds, which were near 2.2% of everything screened. Unless noted, calls come from the whole dose curve; as a rule, active = well fitted curve in the direction sought with a large enough effect; inconclusive = small, poorly fitted or top-dose-only effect, or another doubt; inactive = no such curve, though single readings can be large; an effect the other way counts as inactive or inconclusive.
SMILES,uPA generation,HEK293 tox,MmCpn inh,GLP1R ag,CCT modulator,GLP-1R inv ag
CCOc1ccc(-c2cc(C(=O)N3CCN(S(=O)(=O)c4cc(Cl)ccc4OC)CC3)[nH]n2)cc1,·,-12.6%,·,·,·,?
COc1ccc2c(c1)CCc1c(C(=O)Nc3c(C)nn(Cc4ccccc4C)c3C)noc1-2,·,-2.3%,·,·,·,10µM*
O=c1c2ccccc2nc(-c2cccs2)n1-c1ccccc1,-4.9%,-0.3%,-1.9%,12.0%,1.9,2µM*
Cc1ccc(S(=O)(=O)N(C)C[C@H]2Oc3c(NC(=O)Nc4cccc5ccccc45)cccc3C(=O)N([C@@H](C)CO)C[C@@H]2C)cc1,?,-36.5%,-0.8%,-4.3%,1.1,?
CCC(=O)OC1[C@@H](N2CCCCC2)C[C@H]2[C@@H]3CC[C@H]4C[C@H](OC(C)=O)[C@@H](N5CCCCC5)C[C@]4(C)[C@H]3CC[C@]12C (stereo partly specified),·,·,·,-0.2%,·,·
FC(F)(F)c1cnc(NNC(=S)Nc2ccccc2Cl)c(Cl)c1,-22.1%,?,-2.1%,0.0%,-2.6,5.01µM*
CC1(C)CC/C(=C\c2ccc(Cl)cc2)C1(O)Cn1cncn1 (stereo unspecified),·,·,·,5.2%[96 µM],·,·
O=C(O)C1C2CCC(O2)C1C(=O)Nc1cccc(Br)c1 (stereo unspecified),11.2µM*,-1.4%,-0.9%,-4.2%,-0.8,1.4%
CCCCCCC(Cl)(Cn1ccnc1)c1ccccc1 (stereo unspecified),3.6%,4.3%,·,6.8%,-34.7*,?
O=C1[O][Sb-]23[O]C(=O)C([O]2)C2[O][Sb-]4([O]C(=O)C([O]4)C1[O]3)[O]C2=O,·,·,·,2.1%,·,·
Nc1cccc(Nc2nc(OC(C(F)(F)F)C(F)(F)F)nc(OC(C(F)(F)F)C(F)(F)F)n2)c1,-7.6%,?,-1.3%,-26.0%,4.1,4.47µM*
CCCCCCn1c(O)c(C=NCCCn2ccnc2)c(=O)[nH]c1=O,2.5%,-4.6%,0.7%,-6.9%,-2.1,-12.9%
COC(=O)N1C(=O)[C@@](c2ccc(OC)cc2)(C(C)C)N1C(=O)OC,6.31µM*,-11.9%,-1.0%,-2.2%,-1.1,-4.8%
Cc1ccc(S(=O)(=O)Nc2ccccc2N(C)S(=O)(=O)c2ccc(C)cc2)cc1,?,8.5%,0.5%,7.6%,1.2,?
COc1ccc(OC)c(C[C@H](C)N)c1,·,·,·,-4.2%[110 µM],·,·
CC[C@H](OC(C)=O)C(C[C@H](C)NC)(c1ccccc1)c1ccccc1,·,·,·,8.6%[96 µM],·,·
Cc1ccc(NC(=O)C2CCN(C(=O)c3cnn(-c4ccccc4)c3-n3cccc3)CC2)cc1Cl,·,-14.8%,·,·,·,?
COc1cccc(CC(=O)N2CCN(Cc3cccc(Cl)c3)CC2)c1,-1.6%,-15.9%,-2.5%,13.2%,1.5,?
CNCCCOc1ccc(Cl)cc1C(C)(C)C,6.4%,?,1.5%,6.5%,-2.6,3.55µM*
O=C(N[C@H]1C/C=C\C[C@H](CC(=O)N(CCO)Cc2ccccc2)C(=O)NC[C@H](c2ccccc2)OC1=O)OCC1c2ccccc2-c2ccccc21,-25.0%,-4.8%,3.4%,0.4%,0.3,-10.2%
Cc1ccc(-c2nc3ccccc3c(=O)n2-c2cccc(O)c2)cc1,-0.6%,-2.5%,2.7%,13.8%,-4.0,1.78µM*
CNC(C)C#Cc1ccc2c(=O)c3ccccc3oc2c1 (stereo unspecified),-27.7%,3.5%,·,?,-0.3,26.7%
O=S(=O)(O)C(F)(F)C(F)(F)C(F)(F)C(F)(F)C(F)(F)C(F)(F)C(F)(F)C(F)(F)F,·,·,·,-1.2%[96 µM],·,·
O=Nc1c(O)c2ccccc2c2ccccc12,5.62µM*,?,·,-7.5%,1.2,?
O=C(NCc1ccc2c(c1)CCN2C(=O)c1ccccc1)Nc1cccc(C(F)(F)F)c1,·,-22.8%,·,·,·,3.98µM*
SMILES,uPA generation,HEK293 tox,MmCpn inh,GLP1R ag,CCT modulator,GLP-1R inv ag
O=C(NCC1=C(c2cccc3ccccc23)C[C@@H]2CC[C@H]1N2Cc1ccco1)c1cccs1,·,?,·,-7.7%,0.9,10µM*
c1ccc2c(c1)-c1cccc3cccc-2c13,10.9%,1.7%,1.0%,5.0%,-0.4,15.1%
O=c1[nH]c(=S)n(CCC2=CCCCC2)c(O)c1/C=N/Nc1ccccc1,-7.7%,-23.4%,-3.1%,-3.2%,-2.8,4.47µM*
Cc1c(N)nc([C@@H](CC(N)=O)NC[C@H](N)C(N)=O)nc1C(=O)N[C@H](C(=O)N[C@H](C)[C@H](O)[C@H](C)C(=O)N[C@@H](C(=O)NCCc1nc(-c2nc(C(=O)NCCC[S+](C)C)cs2)cs1)[C@H](C)O)[C@H](O[C@@H]1O[C@@H](CO)[C@@H](O)[C@H](O)[C@@H]1O[C@H]1O[C@H](CO)[C@H](O)[C@H](OC(N)=O)[C@@H]1O)c1cnc[nH]1,·,·,·,-5.7%,·,·
COc1ccccc1/C=N/N=C(/N)N[N+](=O)[O-],-2.0%,-11.7%,1.2%,14.3%,-0.4,5.7%
CCCCCSc1cc(OC)c(CCNC)cc1OC,13.1%,?,3.5%,-6.5%,-4.5,3.98µM*
COc1cccc(/C=N/Nc2ccc([N+](=O)[O-])cc2)c1O,13.7%,?,1.9%,6.3%,1.6,1.78µM*
COc1ccc(CNC(=O)Nc2nc(C(N)Cc3ccc(C(F)(F)F)cc3)cs2)cc1 (stereo unspecified),·,?,·,-7.8%,0.5,?
Cc1ccc(Cn2nnnc2CN2CCC(n3nnc4cc(C(F)(F)F)ccc43)CC2)cc1,0.6%,-12.0%,3.6%,-0.8%,0.8,10µM*
COC(=O)C1(C(=O)OC)C[C@H](c2ccc(OC)cc2)N(Cc2ccccc2OC)[C@@H]1c1cccs1,·,1.3%,·,·,·,10µM*
CCCCCCCSc1cc(OC)c(CCNC)cc1OC,7.8%,?,0.6%,-17.1%,-0.2,?
CC12CCC3c4ccc(OC(=O)N(CCCl)CCCl)cc4CCC3C1CCC2O (stereo unspecified),-16.7%,?,·,-1.9%,0.4,10µM*
COc1cc(OC)c(OC)cc1CN1CCN(C(=O)COc2ccc3ccccc3c2)CC1,·,3.7%,1.5%,0.9%,-4.1,?
O=C(C1CCN(c2ncnc3c2nc2n3CCCCC2)CC1)N1CCN(c2cccc(Cl)c2)CC1,-0.2%,?,-0.4%,-1.8%,-1.3,8.91µM*
CCNC(=O)C1CCCN(Cc2cc(C(F)(F)F)ccc2Cl)CC1 (stereo unspecified),·,2.2%,·,7.0%,-0.4,?
C=CCC[C@@H](Cc1ccc(F)cc1)C(=O)OC[C@@H](Cc1c[nH]c2ccccc12)NC(=O)[C@H](CC=C)CC(=O)N(CCO)Cc1ccccc1,?,-0.6%,1.7%,-6.5%,-1.2,?
COc1ccc(CS(=O)(=O)/C(Cl)=C(/Cl)C(=O)Nc2ccc(OC)nc2)cc1,11.1%,11.2µM*,-5.9%,-32.0%,-0.1,?
